APP 5UTR inh: APP translation inhibition | SH-SY5Y APP 5'UTR-luciferase reporter, luminescence | inhibition, % at 2 µM | 190,000 tested, 0.82% active;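 active means inhibition above a set limit, derived from the sample mean plus 3 SD, cut at about 45% in these data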
BaF3 parental: counter-screen for JAK2V617F inhibitors: parental Ba/F3 viability inhibitors; CellTiter-Glo ATP luminescence; inhibition, % at 5.6 µM; 220,000 tested, 1.1% active; AID 1486;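 active means inhibition above a per-campaign cutoff, the mean inhibition of all tested compounds plus 3 SD, cut at about 27% in these data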;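 further: 0% = DMSO wells and 100% = JAK Inhibitor I control wells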
Ba/F3 V617F tox: lowers viability of Ba/F3 cells expressing EpoR and JAK2V617F | ATP luminescence | inhibition, % at 5.6 µM | 220,000 tested, 1.1% active;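 active means inhibition above the campaign mean plus 3 SD over all tested compounds, cut at about 24% in these data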;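 further: cytokine-independent growth of Ba/F3 cells driven by EpoR plus mutant JAK2; 0% = DMSO-treated cells and 100% = JAK inhibitor I control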
KLF5 inh: inhibitors of KLF5 expression; DLD-1 KLF5 promoter-luciferase reporter, luminescence; 290,000 tested, 0.23% active; AID 1700; inhibition, % at 5 µM;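 active means inhibition above a per-plate limit of that plate's mean compound inhibition plus 3 SD, cut at about 60% in these data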;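 further: 0% = DMSO wells and 100% = LY294002 at 200 µM; higher means less KLF5 promoter-driven luciferase light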
IEC-6 tox: IEC-6 cytotoxicity, counter-screen for KLF5 inhibitors. luminescence viability. inhibition, % at 5 µM. 290,000 tested, 0.78% active. AID 1825;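 further: 0% = plate median of test compound wells and 100% = cytotoxic reference compound wells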
aSyn UTR inh: MLPCN primary screen, SNCA 5' untranslated region. alpha-synuclein 5'UTR reporter, inhibitor activity. inhibition, % (tested at 7.5 µM). 300,000 tested, 0.82% active. AID 1813; in the data active means inhibition above about 60%;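 further: H4 neuroglioblastoma cells stably carrying SNCA 5'UTR luciferase fusion; 0% = DMSO wells and 100% = positive control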
IEC-6 cytotox cf: IEC-6 cytotoxicity, confirmation assay; shares compounds with IEC-6 tox; IEC-6 rat intestinal epithelial viability, luminescence; inhibition, % at 5 µM; 1,900 tested, 63% active;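 further: 0% = vehicle and 100% = reference cytotoxic drug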
Numbers without * were called inactive; ? = inconclusive; . = no result given. Shown are actives, neighbours in structure and some others; about 2.1% of the full set was active somewhere. Unless noted, no stated cut-off is given here; in the data, active means inhibition above about 22%; inactive means the rest.

SMILES	APP 5UTR inh	BaF3 parental	Ba/F3 V617F tox	KLF5 inh	IEC-6 tox	aSyn UTR inh	IEC-6 cytotox cf
N#CC(C#N)=C1C=CC=CN1/C(=C\c1ccco1)C(=O)c1ccccc1	96.1*	71.4*	91.9*	23.3	73.6*	.	7.4
COc1ccc(-c2c(C#N)c(N)nc3c2CCc2ccccc2-3)cc1OC	18.7	10.2	21.8	22.4	33.8*	-40.3	23.9*
CC(C)c1ccc(NC(=O)C(c2ccccc2)N2CCN(C(=O)c3ccco3)CC2)cc1 (stereo unspecified)	-33.4	6.2	-2.0	-52.9	46.0*	-14.2	16.3
CCC(C)NCCOCCOc1ccc(Cl)c2ccccc12 (stereo unspecified)	-3.5	0.9	5.2	-14.3	33.9*	2.8	14.8
N#CC1(NC(=O)CN2CCN(S(=O)(=O)c3ccccc3F)CC2)CCCC1	.	3.0	-0.6	21.4	-4.4	10.4	.
CC(=O)Nc1ccc(NC2=CC(=O)c3ccccc3C2=O)cc1	.	.	.	-129.5	97.0*	-46.0	-1.1
COc1ccc(Cl)cc1C(=O)N1CCN(Cc2ccc3c(c2)OCO3)CC1	.	.	.	-30.1	-1.4	-9.2	.
O=S(=O)(Nc1nc2ccccc2nc1N1CCc2ccccc2C1)c1ccc(Br)cc1	-64.3	12.3	6.7	-53.8	8.2	.	.
CCc1ccc2c(c1)C1(C(=O)N2)N2CCCC2C(C(=O)c2ccc3ccccc3c2)C12C(=O)Nc1ccccc12 (stereo unspecified)	-19.3	4.5	-2.7	0.8	-8.7	-127.1	.
Cc1cc(-c2ccc(S(=O)(=O)N(C)c3ccc(C)c(C)c3)s2)on1	.	.	.	32.2	52.8*	-0.1	42.2*
COc1ccc2[nH]c(-c3cccc(F)c3)cc(=O)c2c1	92.9*	73.8*	76.1*	60.4	74.6*	62.6*	59.7*
COc1cc2ncnc(NCc3cc(F)ccc3F)c2cc1OC	.	.	.	3.8	37.1*	15.0	21.3
O=C(N=Nc1c(O)[nH]c2ccc(Br)cc12)c1ccccc1-n1cccc1	91.6*	77.0*	76.8*	42.3	55.1*	.	53.5*
COC(=O)c1cc(C(=O)N2CCN(c3cccc(C)c3C)CC2)cc([N+](=O)[O-])c1	76.6*	68.5*	49.4*	47.4	37.4*	78.0*	32.8*
COC(=O)NC1(C(=O)O)CCCC1	.	-1.1	-2.8	-5.4	-0.2	7.1	.
COc1nn(-c2ccccc2)c(=O)c(Cl)c1Cl	.	.	.	-6.6	100.2*	-347.4	23.1*
CCOC(=O)c1ccc(NC(=O)c2nc(S(=O)(=O)Cc3ccccc3)ncc2Cl)cc1	.	.	.	22.9	49.9*	?	16.3

Screening data from PubChem.
